# Hits are enriched below; roughly 9.5% of the tested compounds scored in any of these assays.
# NS1 inh – qHTS Assay for Inhibitors of Influenza NS1 Protein Function; Potency, µM (titrated, usually from 46.1 µM), for inactives: top-dose activity, positive = more growth; hit rate 0.4% among 270,000; AID 2326, 2010; calls by dose curve; further: actives are rising curves; nearly all actives have a fitted effect of over 50% in size
#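 In this qHTS, NS1 from influenza A is expressed in budding yeast, where it slows growth. Cells are switched from glucose to 2% galactose medium (pH 6.0, -URA), treated with compound, and growth recovery is read at OD600.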
# Pf growth 96h – Primary qHTS for delayed death inhibitors of the malarial parasite plastid, 96 hour incubation | AID 504834, 2011 | Potency, µM (highest dose often 28.7 µM), for inactives: at the highest dose activity change, negative = inhibition, actives largely listed as inhibitors | P. falciparum luciferase reporter growth, 96 h | hit rate 6.9% among 320,000; further: on the % scale 0 is the no-effect control and ±100 the full control effect
#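 P. falciparum expressing integrated firefly luciferase, in erythrocytes at 2% hematocrit, 0.05% parasitemia, incubated with compounds 96 h at 37 C, 5% CO2. Growth inhibition read as loss of luminescence; two-generation exposure targets delayed-death apicoplast inhibitors.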
# Pf growth 48h – Primary qHTS for delayed death inhibitors of the malarial parasite plastid, 48 hour incubation | hit rate 5.9% among 310,000 | Potency, µM (highest dose often 28.7 µM), for inactives: top-dose activity change, negative = inhibition, usual class: inhibitors | AID 504832, 2011 | P. falciparum luciferase growth in erythrocytes, 48 h; further: on the % scale 0 is the no-effect control and ±100 the full control effect
#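 Cell-based growth assay: transgenic P. falciparum expressing firefly luciferase, cultured in red cells within RPMI 1640 containing 0.5% w/v Albumax, 24 mM bicarbonate and gentamycin. A drop in luciferase activity indicates inhibition.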
# RE007 growth inh – qHTS Assay for Inhibitors of the HIV-1 protein Vpr; Potency, µM (top dose mostly 92.2 µM), for inactives: top-dose activity change, negative = less growth, actives largely listed as inhibitors; AID 651644, 2012; S. pombe RE007 Vpr strain, BacTiter-Glo ATP luminescence, 24 h; hit rate 0.21% among 360,000; active means well fitted falling curve with a large enough effect; inconclusive means small, poorly fitted or top-dose-only effect; inactive means no such curve, though single readings can be large or run the other way; further: on the % scale 0 is the no-effect control and ±100 the full control effect; nearly all actives have a fitted effect of over 50% in size
#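 Fission yeast RE007 carrying one integrated HIV-1 vpr copy, seeded at OD 0.01 in PMG+AL medium with 23 nL pinned compound. Grown 24 h at 30 degrees; viability read by BacTiter-Glo luminescence after 5 min.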
# SARS PLpro yeast – qHTS of Yeast-based Assay for SARS-CoV PLP; S. cerevisiae expressing SARS-CoV PLpro, growth rescue; Potency, µM (series often up to 32.9 µM), without a hit: top-dose activity, positive = growth rescue, most hits filed as activators; hit rate 0.19% among 330,000; calls by dose curve; further: 0% is about no effect; nearly all actives have a fitted effect of over 55% in size
# * hit, by the source's call; ? = inconclusive; / = no result given. Unless noted, the call rests on the fitted dose curve; in most records, active means well fitted inhibition curve with a large enough effect; inconclusive means small, poorly fitted or top-dose-only effect, or another doubt; inactive means no such curve, though single readings can be large or run the other way. Potency means the concentration at half of the fitted maximal effect.
SMILES,NS1 inh,Pf growth 96h,Pf growth 48h,RE007 growth inh,SARS PLpro yeast
Nc1nc(-c2ccccn2)nc(N)c1Cc1c(F)cccc1Cl,/,?,12µM*,?,?
O=C1NC[C@H](c2ccccc2)N(CCc2cccc(F)c2)C1=O,-2%,6%,0%,8%,2%
CC(=O)Nc1ccc(OC(=O)c2cc3ccccc3oc2=O)cc1,6%,12µM*,19%,9%,2%
O=C1NN=C(c2ccccc2)C1Cc1ccccc1 (stereo unspecified),/,/,/,31%,/
Cc1c(CCC(=O)NC2CC2)c(=O)oc2cc(O)ccc12,-5%,?,?,2%,-10%
CC(C)(C)n1ncc2c(=O)n(CC(=O)c3ccccc3)cnc21,-4%,2.1µM*,275%,-5%,-28%
NC1=NC[C@H](Cc2ccc(O)cc2)N1CCCCC1CCCCC1,4%,2.1µM*,2.1µM*,-6%,-3%
COc1ccc(-c2cc(=O)oc3cc(OCC(=O)NCc4ccccn4)ccc23)cc1,12%,?,-6%,10%,-2%
COc1ccc(F)cc1C(=O)C1CCCN(C(=O)c2cccc(N(C)C)c2)C1 (stereo unspecified),4%,?,5.9µM*,-1%,1%
Cc1nn(-c2ccccc2)c(C)c1-c1nnc(C(F)(F)F)o1,-4%,25%,16%,-17%,0%
COC(=O)C1=C(C)N(Cc2ccccc2)C(=NCC(C)C)N[C@H]1c1ccccc1,2%,8.3µM*,?,10%,-3%
O=[N+]([O-])c1cc(CN2CCCC2)c2cccnc2c1O,?,?,9.3µM*,-9%,?
O=C(Nc1cccc(S(=O)(=O)N2CCCCC2)c1)C1CC(=O)N(Cc2ccccc2)C1 (stereo unspecified),/,?,13µM*,16%,-3%
COc1ccc(C(c2nnnn2C2CCCC2)N2CCN(C3CCCC3)CC2)cc1OC (stereo unspecified),0%,?,6%,3%,7%
CN1CCN(c2ccc(S(=O)(=O)N3CCCCC3)cc2NC(=O)c2cccc([N+](=O)[O-])c2)CC1,1%,0%,-23%,-4%,1%
CC(=O)N[C@@H]1CONC1=O,-1%,/,/,/,/
CC(=O)c1cc(F)c(N2CCN(C(=O)COc3ccccc3F)CC2)cc1C,-2%,467%,15µM*,11%,-3%
CCOC(=O)c1cc2sc(C)cc2n1CC(=O)Nc1cccc(C)c1C,12%,10%,?,-3%,19%
C=CCn1c(=NC(=O)c2ccccc2[N+](=O)[O-])sc2cc(S(C)(=O)=O)ccc21,-13%,9.3µM*,?,-8%,12%
CC1=C(C(=O)N2CCOCC2)CC(CC(=O)NC(c2ccccc2)c2ccccc2)C(=O)N1Cc1ccc(F)cc1 (stereo unspecified),/,/,/,2%,/
CCn1c(COc2ccccc2)nnc1SCC(=O)NC1CCCCC1,-2%,-16%,2.9µM*,4%,-1%
COC(=O)c1ccc(COc2ccccc2/C=C/C(=O)c2ccc(OCC(=O)O)cc2)cc1,-18%,1.5µM*,?,4%,11%
COc1ccccc1NC(=O)CSc1ccc(-c2ccccn2)nn1,-118%,?,?,3%,-19%
CCC(C)Sc1ccc(-c2nc3ccc(C)cn3c2NCc2ccccc2)cc1OC (stereo unspecified),/,4.7µM*,3.7µM*,?,2%
COc1ccc(C=O)cc1OS(=O)(=O)c1ccc(NC(C)=O)cc1,8%,?,?,17%,4%
SMILES,NS1 inh,Pf growth 96h,Pf growth 48h,RE007 growth inh,SARS PLpro yeast
C=CCOc1ccccc1CN1CCC(Oc2ccc(C(=O)N3CCCCC3)cc2)CC1,-5%,10µM*,37%,1%,-1%
NNC(=O)c1nn(-c2ccccc2)cc1O,6%,-2%,-4%,/,10µM*
O=c1[nH]c2cc3c(cc2cc1CN(Cc1cccs1)Cc1nnnn1Cc1ccco1)OCCO3,14%,12µM*,?,0%,12%
C#Cc1cccc(C(=O)N2CCCC(C(=O)c3ccc(OC)cc3C)C2)c1 (stereo unspecified),5%,13µM*,-7%,6%,21%
CCN1CCN(Cc2c(C(=O)N/N=C(\C)c3ccc(Cl)c(Cl)c3)nnn2-c2nonc2N)CC1,-2%,1%,?,/,0%
Cc1ccc(C)n1-c1ccc(C(=O)/C=C/N(C)C)cc1,/,15µM*,?,-3%,1%
Cc1ccccc1Nc1nnc(SCc2cc(=O)n3ccsc3n2)s1,20%,17µM*,13µM*,17%,-3%
